The list is not random: actives were taken first. Their share in the collection is about 2%.
Gli-Sufu antag – Gli-Sufu pathway antagonism; inhibition, % at 5 µM; AID 588413; hit rate 0.74% among 340,000; Sufu-KO-LIGHT fibroblasts, Gli luciferase reporter luminescence;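 active means inhibition above about 55%, limit read from the data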;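 further: 0% = DMSO-treated cells and 100% = wells with medium but no cells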
Jurkat NFkB inh – inhibitors of the PMA/ionomycin-induced NF-kB reporter in Jurkat cells | PMA/ionomycin-induced NF-kB luciferase reporter, luminescence | inhibition, % at 4 µM | hit rate 0.53% among 330,000; in the data active means inhibition above about 50%
697 NFkB inh – inhibitors of the PMA/ionomycin-induced NF-kB reporter in 697 B cells; 697 B-cell NF-kB luciferase reporter, 16 h; inhibition, % at 4 µM; hit rate 0.33% among 330,000; in the data active means inhibition above about 35%
GalR3 antag – blocks the human galanin receptor 3; inhibition, % at 3 µM; HEK293 GalR3-CNG cAMP membrane potential fluorescence; galR3 body fused to GalR1 C-terminus; AID 651719; hit rate 0.44% among 360,000; O60755;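 active means inhibition above the screen-wide average plus 3 SD, cut at about 13% in these data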;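 further: forskolin and galanin both at EC90 stimulate the cells; cAMP rise reported by CNG channel membrane potential dye signal; 0% = forskolin plus galanin with DMSO and 100% = forskolin alone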
Target sequence (O60755 1-299 limits assumed): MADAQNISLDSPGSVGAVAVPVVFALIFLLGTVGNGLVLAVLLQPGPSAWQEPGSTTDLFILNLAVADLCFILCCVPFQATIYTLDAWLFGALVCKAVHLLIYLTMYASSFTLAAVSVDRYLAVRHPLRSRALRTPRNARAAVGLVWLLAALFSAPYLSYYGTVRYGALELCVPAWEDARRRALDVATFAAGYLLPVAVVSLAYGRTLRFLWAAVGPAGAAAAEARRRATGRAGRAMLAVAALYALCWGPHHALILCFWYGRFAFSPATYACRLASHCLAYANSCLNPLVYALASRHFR
COUP-TFII inh – blocks human COUP-TFII nuclear receptor | P24468 | HEK293T NGFI-A luciferase reporter, luminescence | inhibition, % at 8.6 µM | hit rate 0.7% among 370,000 | AID 686940;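 active means inhibition above a per-plate cutoff, mean inhibition of test wells between control levels plus 3 SD, cut at about 38% in these data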;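 further: cells cotransfected with COUP-TFII expression vector driving the NGFI-A reporter; 0% = median of COUP-TF2 test wells and 100% = reporter-only cells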
Gli antag conf – Gli-SUFU antagonism confirmation, single concentration; Sufu-KO-LIGHT cells, Gli luciferase reporter, luminescence; hit rate 40% among 2,500; shares compounds with Gli-Sufu antag; inhibition, % at 5 µM;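 active means mean inhibition at 5 µM reaching about 45%, limit read from the data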;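 further: plate controls were DMSO-treated cells for no effect and wells lacking cells for full effect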
Gli cytotox – cytotoxic in Gli-SUFU antagonist counter-screen; cytotoxicity, % at 5 µM; Sufu-KO-LIGHT cells cytotoxicity, ATP luminescence; hit rate 32% among 2,500; shares compounds with Gli-Sufu antag;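 active means mean cytotoxicity at 5 µM above about 25%, limit read from the data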;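 further: cells exposed to compound overnight for roughly 16 to 18 hours; plate controls were DMSO wells with cells for no effect and medium without cells for full effect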
Wnt3a counter – Wnt3a reporter inhibition counter-screen; Wnt-LIGHT cells, Wnt3a-driven luciferase reporter, luminescence; hit rate 20% among 2,500; shares compounds with Gli-Sufu antag; inhibition, % at 6.25 µM; AID 651995;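 active means mean inhibition above about 25%, limit read from the data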
Gal4-VP16 ctr – VP16 inhibition counter-screen for COUP-TFII; HEK293 Gal4-VP16 luciferase reporter, luminescence; shares compounds with COUP-TFII inh; hit rate 25% among 2,500; inhibition, % at 8.5 µM; in the data active means inhibition above about 13%
NR2F2 inh conf – confirmation of human COUP-TFII (NR2F2) inhibitors. shares compounds with COUP-TFII inh. HEK293 NGFI-A luciferase reporter, luminescence. inhibition, % at 8.5 µM. hit rate 45% among 2,500;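 active means mean inhibition over three repeats above a set limit taken from the earlier primary screen, cut at about 38% in these data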;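 further: 100% = cells given the luciferase reporter alone without the COUP-TF2 vector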
The depositor's hits bear a star.

`CC1=CC2OC3CC4OC(=O)C=CC=CC(=O)OCCC(C)C(O)C(=O)OCC2(CC1O)C4(C)C31CO1` (stereo not given) gave Gli-Sufu antag 88*, Gli antag conf 96*, Gli cytotox 82* and Wnt3a counter 104*.
Screening COc1ccc(OC(=O)N(C)C[C@@H]2OCc3cnnn3CCCC(=O)N([C@H](C)CO)C[C@H]2C)cc1 returned GalR3 antag -4 and COUP-TFII inh 7.
Screening CCOc1ccc(-c2cc(C)[n+](CCO)c(-c3ccc(OCC)cc3)c2)cc1 returned Gli-Sufu antag 64*, Jurkat NFkB inh 23, 697 NFkB inh -17, GalR3 antag -3, COUP-TFII inh 8, Gli antag conf 60*, Gli cytotox 34* and Wnt3a counter -47.
`CCC(NC(=O)OCc1ccccc1)P(=O)(Oc1ccccc1)Oc1ccccc1` (stereo not given) gave COUP-TFII inh 28.
`CCOc1ccc(-n2c(O)c(C=Nc3ccc(N(CC)CC)cc3)c(=O)[nH]c2=O)cc1` gave Gli-Sufu antag 97*, Jurkat NFkB inh 10, 697 NFkB inh -33, GalR3 antag 4, COUP-TFII inh -10, Gli antag conf 11, Gli cytotox 17 and Wnt3a counter -12.
For C/C(=N\Nc1cccc2ccccc12)c1c(O)n(Cc2ccccc2)c(=O)[nH]c1=O the results were Gli-Sufu antag 57*, Jurkat NFkB inh 11, 697 NFkB inh -7, GalR3 antag -4, COUP-TFII inh -4, Gli antag conf 18, Gli cytotox 12 and Wnt3a counter -7.
CN(C)c1ccc(/C=C/C=C/c2sc3ccccc3[n+]2C)cc1 was read as Gli-Sufu antag 82*, Jurkat NFkB inh 20, 697 NFkB inh -44, GalR3 antag 6, COUP-TFII inh 28, Gli antag conf 84*, Gli cytotox 40* and Wnt3a counter 48*.
For COc1ccc(S(=O)(=O)N2Cc3ccccc3-n3nncc3C2)cc1 the results were GalR3 antag -4 and COUP-TFII inh 10.
Screening CCn1c(P(C)(=O)O)nc2ccccc21 returned Gli-Sufu antag 3, Jurkat NFkB inh 14, 697 NFkB inh 10, GalR3 antag -1 and COUP-TFII inh 7.
Screening CSc1ncc(Cl)c(C(=O)O)n1 returned Gli-Sufu antag 54, Jurkat NFkB inh 9, 697 NFkB inh 15, GalR3 antag -3, COUP-TFII inh 1, Gli antag conf 34, Gli cytotox -4 and Wnt3a counter 11.
Screening Cc1ccc(N2C(=O)NC(=O)/C(=C\c3cc(C)n(-c4sc5c(c4C#N)CCCC5)c3C)C2=O)cc1 returned Gli-Sufu antag 59*, Jurkat NFkB inh -2, 697 NFkB inh -3, GalR3 antag 0, COUP-TFII inh 13, Gli antag conf 53*, Gli cytotox 42* and Wnt3a counter -45.
Screening C#CCCC[C@@H]1OC(=O)CNC(=O)C([C@@H](C)CC)NC(=O)[C@@H]2CCCN2C(=O)C([C@@H](C)CC)OC(=O)[C@H](Cc2ccccc2)N(C)C(=O)[C@H](C(C)C)NC(=O)C1(C)C (stereo not given in full) returned GalR3 antag -5 and COUP-TFII inh 10.
Screening OC(c1ccccc1)(c1ccc(Cl)cc1)C1CN2CCC1CC2 (stereo not given) returned Gli-Sufu antag 58*, Jurkat NFkB inh -4, 697 NFkB inh -10, GalR3 antag -3, COUP-TFII inh 5, Gli antag conf 27, Gli cytotox 22 and Wnt3a counter -44.
O=C(CN1C(=O)[C@@H](Cc2ccccc2)N=C(c2ccccc2)c2ccccc21)NC1CCCCC1 was read as COUP-TFII inh 12.
`CCC1(OC(=O)CN)C(=O)OCc2c1cc1n(c2=O)Cc2cc3ccccc3nc2-1` (stereo not given) gave Gli-Sufu antag 82*, Gli antag conf 59*, Gli cytotox 59* and Wnt3a counter -83.
For O=c1[nH]c(=S)n(Cc2ccc(F)cc2)c(O)c1C=NCc1cccnc1 the results were Gli-Sufu antag 72*, Jurkat NFkB inh -1, 697 NFkB inh -13, GalR3 antag -7, COUP-TFII inh 1, Gli antag conf 22, Gli cytotox -5 and Wnt3a counter -14.
COc1cc2c(c(OC)c1OC)-c1ccc(SC)c(=O)cc1C(NC(C)=O)CC2 (stereo not given) was read as Gli-Sufu antag 46, GalR3 antag -2 and COUP-TFII inh -66.
Screening C/C(=N\NC(=O)c1ccccc1)c1c(O)n(Cc2ccccc2)c(=O)[nH]c1=O returned Gli-Sufu antag -5, Jurkat NFkB inh -15, 697 NFkB inh 13, GalR3 antag -4 and COUP-TFII inh -61.
`Fc1ccc(C[n+]2c(-c3ccccc3)cc(-c3ccccc3)cc2-c2ccccc2)cc1` gave Gli-Sufu antag 43, Jurkat NFkB inh 12, 697 NFkB inh -29, GalR3 antag -5 and COUP-TFII inh 23.
For CCC(C)NC(=O)CCC(=O)OC1O[C@H]2OC3(C)CC[C@H]4[C@H](C)CCC(C1C)C24OO3 (stereo not given in full) the results were Gli-Sufu antag 79*, GalR3 antag -11, COUP-TFII inh 51*, Gli antag conf 84*, Gli cytotox 22, Wnt3a counter 25*, Gal4-VP16 ctr 12 and NR2F2 inh conf 49*.
For CC(C)C[C@@H]1COc2cc(N3CCN(C)CC3)ccc2S(=O)(=O)N1 the results were GalR3 antag -7 and COUP-TFII inh 0.
Screening CCCCn1c(NS(=O)(=O)c2ccc(C)cc2)c(C(=O)OCC)c2nc3ccccc3nc21 returned Gli-Sufu antag 14, Jurkat NFkB inh -3, 697 NFkB inh 13, GalR3 antag 2 and COUP-TFII inh 31.

Compound activity: PubChem, several laboratories
